These results are taken from PubChem BioAssay (NCI).

Molecules are shown by their SMILES. Compounds without any hit were thinned out: in the full panel of roughly 83,000, 20% have a hit.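 The test compound was applied at a single concentration to cells in 96-well plates for 48 hours, and percent growth was recorded.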 Active and inactive are the calls of the source. Rule for the calls: active = growth percent below 10; inactive = the rest.

This assay has as its system BT-549 breast. The assay can be described thus: NCI-60 one-dose screen, 48 h (100 = growth as untreated, 0 = no growth, -100 = all killed). Conditions: 10 µM unless noted.
`N/C(=N\C(N)=N\c1nc2ccccc2s1)c1cccc(Cl)c1`: the growth is 81.1% (inactive).

In the case of `CCOC(=O)[C@@H](C)C[C@H](Cc1ccccc1)NC(=O)c1csc([C@@H](C[C@H](C(C)C)N(C)C(=O)[C@@H](NC(=O)[C@H]2C[C@H](O[Si](C)(C)C(C)(C)C)CCN2C)C(C)C)OC(C)=O)n1`, the growth was -29.6% [9.25 µM] (active).

Consider `COC(=O)/C=C1\S/C(=N\NC(=O)c2cc3ccc2/C=C\c2ccc(cc2)/C=C\3)N(c2ccccc2)C1=O`, for which the growth is 35.5% (inactive).

For the molecule `NNC(=O)c1ccc(-n2nc(-c3ccccc3)c3ccccc32)cc1`, the growth was 73.6% (inactive).

With `NC(=NCCCOc1ccc(F)cc1)Nc1ccc(I)cc1`, the growth was 74.8% (inactive).

With `N#CC1C(C#N)C(C(=O)c2ccc(Br)cc2)N2c3ccccc3C=CC12` (stereo not drawn), the growth was 93.2% (inactive).

For `CCN1C(=O)/C(=C/C(=O)OC)S/C1=N\NC(=O)c1cc2ccc1/C=C\c1ccc(cc1)/C=C\2`, the growth was 92.3% (inactive).

For the molecule `COc1ccccc1/C=C1\Oc2cc(OCCN3CCCC3)ccc2C1=O`, the growth is 84.2% (inactive).

`Cc1cc2nc3c4ccc(Br)cc4n(CCN(C)C)c3nc2cc1C`: the growth is 57.5% (inactive).

Consider `C/C(=N\Nc1cc(C)nc2ccc(Br)cc12)c1ccc([N+](=O)[O-])cc1`, for which the growth was 105% (inactive).

Take `COc1cc(C2C3CC4CCCC[C@H]4N3[C@@]3(C(=O)Nc4cc(Cl)ccc43)C2C(=O)c2nc3ccccc3[nH]2)cc(OC)c1OC` (stereo partly drawn): the growth was 76% (inactive).

Regarding `O=C1OC(Cc2ccccc2)C1c1ccccc1` (stereo not drawn), the growth was 95.1% (inactive).

With `CC(Oc1ccc(C(=O)O)cc1C(F)(F)F)c1ccc(Oc2ccccc2)cn1` (stereo not drawn), the growth is 89.1% (inactive).

Take `CC(Sc1nc2ccccc2c(=O)n1CCc1ccc(S(N)(=O)=O)cc1)C(=O)Nc1ccc(Cl)cc1` (stereo not drawn): the growth is 102% (inactive).

Take `CC1=CCC(OC(=O)C(C)(O)CCC(O)(C(=O)OC2(C)C=CC(O)(C(C)C)CC2)C(C)C)(C(C)C)CC1` (stereo not drawn): the growth is 114% (inactive).

As for `ClC1=C(Br)C(Br)(Br)C(=C(Br)Br)C1(Br)Br`, the growth is 113% (inactive).

`C=C1C(=O)O[C@H]2[C@H]1CC/C(CNC(=O)C(C)c1ccc(CC(C)C)cc1)=C\CC[C@@]1(C)O[C@@H]21` (stereo partly drawn): the growth is -39.5% (active).

For `CCCCCN1C=C/C(=C\C(=O)N2CCCc3ccccc32)c2ccccc21`, the growth was 79.7% (inactive).

As to `N#Cc1cc(-c2nc3ccccc3s2)c(=O)n(NS(=O)(=O)c2ccccc2)c1N`, the growth was 98.2% (inactive).

In the case of `CCCOc1ccc(/C=N/Nc2cc(C)nc3ccc(Cl)cc23)cc1`, the growth is 102% (inactive).

Turning to `Cc1cccc(NC(=O)Nc2ccc(-n3cnc4cc(-c5ccc(O)cc5)ccc43)cc2)c1`, the growth was 70.8% (inactive).

As for `O=c1c2c(c(=O)n1O)c1c3ccc[nH]c3nc1c1nc3[nH]cccc3c12`, the growth is 80.9% (inactive).

Turning to `O=C(CNCCN1CCOCC1)N1c2cccc3cccc(c23)N(C(=O)CNCCN2CCOCC2)C1c1cn(-c2ccccc2)nc1-c1cccc([N+](=O)[O-])c1`, the growth is 89.7% (inactive).

With `O=Cc1cc2ccccc2nc1Oc1ccc(C(F)(F)F)cc1`, the growth was 99.7% (inactive).

For the molecule `COc1ccc(C(=O)/C=C/c2cc3ccccc3n3nnnc23)cc1`, the growth was 99.2% (inactive).

Consider `CN1CCN(C(=O)[C@]23CCC(C)(C)C[C@H]2C2=CC[C@@H]4[C@@]5(C)C/C(=C/c6cccnc6)C(=O)C(C)(C)[C@@H]5CC[C@@]4(C)[C@]2(C)CC3)CC1`, for which the growth is 82% (inactive).

On to `CCN(CC)c1ccc(/C=N/NC(=O)CSc2nc3ccccc3c(=O)n2CCc2ccc(S(N)(=O)=O)cc2)c(O)c1`, for which the growth was 45.2% (inactive).

With `CCCCCCNC(=O)Nc1ccc2cc3ccc(NC(=O)NCCCCCC)cc3nc2c1`, the growth was 89.4% (inactive).

As to `CCNC(=O)Oc1ccc(/C(=C(\C)c2ccccc2)c2ccc(OCCN(CC)CC)cc2)cc1`, the growth is 76.1% (inactive).

For `CC/C(=C\c1ccc(OC)cc1)C(=O)c1ccc(OC)cc1`, the growth was 135% (inactive).

With `CCc1ccc(CNc2ccc(N3CCOCC3)c(C(=O)O)c2)cc1`, the growth is 105% (inactive).

Turning to `Cc1ccc(NS(=O)(=O)c2ccc(-c3cnc(C4CC4)o3)cc2)cc1C(F)(F)F`, the growth was 63.8% (inactive).

Take `C/C(=N\NC(=O)CSc1nc2ccccc2c(=O)n1CCc1ccc(S(N)(=O)=O)cc1)c1ccccn1`: the growth was 59.4% (inactive).

Regarding `C=C(CBr)[C@@H]1CC[C@]2(COC(C)=O)CC[C@]3(C)[C@H](CC[C@@H]4[C@@]5(C)CCCNC(C)(C)[C@@H]5CC[C@]43C)[C@@H]12`, the growth is 36.2% (inactive).

Consider `COc1ccc(C(=O)Nc2cccc(C3CCc4c(cc(OC)c(OC)c4OC)O3)c2)cc1` (stereo not drawn), for which the growth is 40.9% (inactive).

For the molecule `N=C(N)c1ccc(OCCCCCCCCCCOc2ccc(C(=N)N)cc2)cc1`, the growth is -84.5% (active).

On to `COc1cc2nc(-c3ccc(Cl)cc3)cc(OCCCN3CCOCC3)c2cc1OC`, for which the growth is 44.9% (inactive).

For `Brc1ccc2[nH]cc(-c3cncn3CCc3ccccc3)c2c1`, the growth is 41.3% (inactive).
